Unmarked numbers belong to inactive results. Records with an inconclusive call do not appear. Activity calls are given as the source filed them. Unless noted, calls come from the whole dose curve; as a rule, active = well fitted curve in either direction with a large enough effect (not every such curve was filed as active); inconclusive = small, poorly fitted or top-dose-only effect, or another doubt; inactive = flat fitted curve, though single readings scatter. Residues, ends and D or L forms follow the SMILES beside them.
How the values were obtained:
[1] = target: Lysosomal acid glucosylceramidase (Homo sapiens) (UniProt P04062); experiment: Glucocerebrosidase-p2 (AID 348; in the data active = potency below about 10 µM; note: potency is the fitted concentration of half-maximal effect); settings: purified GBA, blue fluorogenic substrate, 40 min
Chain of Lysosomal acid glucosylceramidase (Homo sapiens) (P04062 whole entry, looked up): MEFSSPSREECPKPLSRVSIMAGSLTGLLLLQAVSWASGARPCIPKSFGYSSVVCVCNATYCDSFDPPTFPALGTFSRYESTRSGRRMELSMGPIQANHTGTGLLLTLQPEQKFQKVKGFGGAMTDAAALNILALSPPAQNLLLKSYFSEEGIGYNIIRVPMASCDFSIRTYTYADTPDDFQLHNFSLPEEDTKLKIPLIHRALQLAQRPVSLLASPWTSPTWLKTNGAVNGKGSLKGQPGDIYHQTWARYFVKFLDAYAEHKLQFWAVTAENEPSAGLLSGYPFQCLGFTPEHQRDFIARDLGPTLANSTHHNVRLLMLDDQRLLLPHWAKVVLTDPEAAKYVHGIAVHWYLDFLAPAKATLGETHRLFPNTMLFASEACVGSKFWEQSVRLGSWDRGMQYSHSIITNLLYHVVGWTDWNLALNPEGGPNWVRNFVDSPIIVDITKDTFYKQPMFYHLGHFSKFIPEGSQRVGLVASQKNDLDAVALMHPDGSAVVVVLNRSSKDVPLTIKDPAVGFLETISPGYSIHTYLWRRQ
Method in brief: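 Compounds titrated from 0.6 nM upwards against 0.2 nM enzyme in pH 5.9 citric acid/KH2PO4, taurocholate, tween-20; blue fluorogenic substrate 80 uM, 40 min room temperature, stopped and read Ex 365/Em 440 for AC50.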

[2] = AP1 Signaling Pathway (AID 357); settings: ME-180 AP-1-bla reporter, EGF-induced, beta-lactamase ratio, 5 h; at 7.69 µM (top of the series) unless noted;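 note: ME-180 reporter cells stimulated with EGF at its EC50 level; % is set by controls: 0 for no effect and ±100 for the full control effect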
Method in brief: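 Beta-lactamase reporter under AP-1 response element, ME-180 background. Stimulus: EC50 EGF. Compound exposure 5 h, 37 °C. Detection: CCF4, 2.5 h RT, 460/530 nm. Values: AC50 from titration.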

[3] = NFAT Signaling Pathway (AID 444); settings: Jurkat NFAT-bla M1, carbachol, beta-lactamase ratio, 5 h; at 7.69 µM (top of the series) unless noted;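 note: carbachol stimulus at about its EC50 of 1 µM final; % is set by controls: 0 for no effect and ±100 for the full control effect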
Method in brief: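 Jurkat cells with NFAT-driven β-lactamase reporter and co-expressed M1 receptor, stimulated with carbachol (final 1 uM, ~EC50), compound titration, 5 h at 37 °C. CCF4 loaded 1 h at RT; 460/530 nm ratio gave %activity and AC50.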

[4] = Stat Signaling Pathway (AID 446); settings: ME-180 SIE beta-lactamase reporter, IL-6 stimulated, 5 h; at 7.69 µM (top of the series) unless noted;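 note: ME-180 cervical cancer cells given 40 pM IL-6 alongside compound; SIE-controlled beta-lactamase reporter measured as 460/530 nm FRET emission ratio; % is set by controls: 0 for no effect and ±100 for the full control effect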
Method in brief: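 Reporter line: ME-180 cervical carcinoma, SIE-beta-lactamase. Treatment: compound with 40 pM IL-6, 5 hrs, 37 C, in low-serum OPTI-MEM with 10 mM HEPES pH 7.3. Detection: 460/530 nm fluorescence.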

[5] = target: Glucocorticoid receptor (Homo sapiens) (UniProt P04150); experiment: GR-GFP Redistribution (AID 450;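 active = compounds whose dose series gives a full or clear partial fitted curve of increased nuclear translocation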; note: potency is the fitted concentration of half-maximal effect); settings: U2OS GR-GFP nuclear translocation, laser cytometry, 2 h
Chain of Glucocorticoid receptor (Homo sapiens) (P04150 whole entry, looked up, the tested form may be a part): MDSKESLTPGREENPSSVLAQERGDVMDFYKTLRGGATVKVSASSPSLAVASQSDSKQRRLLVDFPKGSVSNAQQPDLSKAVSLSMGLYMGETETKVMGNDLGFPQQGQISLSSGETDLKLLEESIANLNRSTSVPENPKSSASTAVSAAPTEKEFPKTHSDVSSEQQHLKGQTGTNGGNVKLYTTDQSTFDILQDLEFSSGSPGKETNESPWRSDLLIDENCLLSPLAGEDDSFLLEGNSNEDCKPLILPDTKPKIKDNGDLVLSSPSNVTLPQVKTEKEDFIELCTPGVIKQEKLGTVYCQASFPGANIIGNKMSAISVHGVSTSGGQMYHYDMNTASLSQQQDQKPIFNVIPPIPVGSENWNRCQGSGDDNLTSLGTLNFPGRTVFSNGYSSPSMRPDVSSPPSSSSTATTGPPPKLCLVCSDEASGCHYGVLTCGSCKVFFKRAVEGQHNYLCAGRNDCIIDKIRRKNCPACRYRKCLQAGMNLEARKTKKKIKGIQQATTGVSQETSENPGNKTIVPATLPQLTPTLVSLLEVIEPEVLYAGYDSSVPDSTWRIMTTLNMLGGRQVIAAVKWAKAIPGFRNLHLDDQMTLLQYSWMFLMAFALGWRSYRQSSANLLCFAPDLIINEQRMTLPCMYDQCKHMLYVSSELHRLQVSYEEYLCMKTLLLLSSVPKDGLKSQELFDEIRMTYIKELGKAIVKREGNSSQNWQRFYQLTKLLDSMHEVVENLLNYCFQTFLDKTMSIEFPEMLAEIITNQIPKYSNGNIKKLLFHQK

[6] = target: Glucocorticoid receptor (Homo sapiens) (UniProt P04150); experiment: GR-EFC Redistribution (AID 451; calls by dose curve; note: potency is the fitted concentration of half-maximal effect); settings: CHO-K1 GR-EFC translocation, beta-gal luminescence, 2 h
Method in brief: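 CHO-K1 cells expressing nuclear EA and GR-ED fragments of b-gal; compounds titrated up to 46 uM final, 2 h at 37 C. GR nuclear translocation read as complemented b-gal luminescence after 1 h RT detection.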

[7] = target: Mitogen-activated protein kinase 10 (Mus musculus) (UniProt Q61831); experiment: JNK3 AlphaScreen Assay (AID 530); settings: JNK3 lysate, c-Jun phosphorylation; series mostly up to 11.4 µM;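 note: kinase came from lysate of stimulated human HepG2 cells; signal reports phosphorylation of biotinylated GST-cJun 1-79 at Ser73 with 10 µM ATP; % is set by controls: 0 for no effect and ±100 for the full control effect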
Method in brief: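 Pre-activated (IL-1β/TNFα) JNK3 in HepG2 lysates phosphorylates biotin-GST-cJun(1-79), 10 uM ATP; anti-phospho-cJun(Ser73) AlphaScreen read at room temperature, pH 7.6 Tris buffer. Compounds pre-incubated 15 min as titrations.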

[8] = target: 3',5'-cyclic-AMP phosphodiesterase 4B (Homo sapiens) (UniProt Q07343); experiment: qHTS Assay for Inhibitors of PDE-IV (AID 607; active = well fitted activation curve with a large enough effect in the main read-out, with a control signal flat, not every such curve was filed as active; note: % of control where 0% means no effect); settings: HEK293 ACTOne CNG channel cells, membrane potential fluorescence; series mostly up to 22.9 µM
Chain of 3',5'-cyclic-AMP phosphodiesterase 4B (Homo sapiens) (Q07343 whole entry, looked up): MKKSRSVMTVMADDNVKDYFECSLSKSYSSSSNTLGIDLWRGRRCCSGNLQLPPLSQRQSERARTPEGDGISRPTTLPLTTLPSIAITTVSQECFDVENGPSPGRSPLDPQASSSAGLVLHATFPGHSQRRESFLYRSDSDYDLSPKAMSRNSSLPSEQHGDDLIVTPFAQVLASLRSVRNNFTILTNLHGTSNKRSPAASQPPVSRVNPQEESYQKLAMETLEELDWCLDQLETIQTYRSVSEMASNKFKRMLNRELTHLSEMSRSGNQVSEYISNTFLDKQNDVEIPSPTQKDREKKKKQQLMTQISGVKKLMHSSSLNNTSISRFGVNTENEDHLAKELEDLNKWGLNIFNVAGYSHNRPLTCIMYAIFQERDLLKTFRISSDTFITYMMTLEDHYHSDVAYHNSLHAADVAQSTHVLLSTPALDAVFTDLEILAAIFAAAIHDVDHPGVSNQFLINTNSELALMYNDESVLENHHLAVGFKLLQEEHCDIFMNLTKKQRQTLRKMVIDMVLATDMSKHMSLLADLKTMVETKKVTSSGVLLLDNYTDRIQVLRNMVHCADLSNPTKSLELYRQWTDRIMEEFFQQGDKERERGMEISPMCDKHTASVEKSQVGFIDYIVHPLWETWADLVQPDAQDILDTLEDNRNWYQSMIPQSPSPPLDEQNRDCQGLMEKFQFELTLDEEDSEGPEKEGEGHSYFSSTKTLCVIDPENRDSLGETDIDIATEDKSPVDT
Method in brief: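 Cell-based read-out of cAMP via a modified cyclic nucleotide-gated channel and membrane potential dye (535/590 nm) in HEK293 cells expressing PDE4 endogenously. Compounds tested up to 22.9 uM final; 100 uM RO 20-1724 reference.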

[9] = target: Cytochrome P450 3A4 (Homo sapiens) (UniProt P08684); experiment: qHTS Assay for Activators of Cytochrome P450 3A4 (AID 885; active = well fitted curve in the direction sought with a large enough effect; an effect the other way counts as inactive or inconclusive; note: nearly all actives have a fitted effect of over 65% in size; note: potency is the fitted concentration of half-maximal effect); settings: recombinant CYP3A4, Luciferin-PPXE luminescence, 60 min; series mostly up to 11.4 µM
Chain of Cytochrome P450 3A4 (Homo sapiens) (P08684 whole entry, looked up): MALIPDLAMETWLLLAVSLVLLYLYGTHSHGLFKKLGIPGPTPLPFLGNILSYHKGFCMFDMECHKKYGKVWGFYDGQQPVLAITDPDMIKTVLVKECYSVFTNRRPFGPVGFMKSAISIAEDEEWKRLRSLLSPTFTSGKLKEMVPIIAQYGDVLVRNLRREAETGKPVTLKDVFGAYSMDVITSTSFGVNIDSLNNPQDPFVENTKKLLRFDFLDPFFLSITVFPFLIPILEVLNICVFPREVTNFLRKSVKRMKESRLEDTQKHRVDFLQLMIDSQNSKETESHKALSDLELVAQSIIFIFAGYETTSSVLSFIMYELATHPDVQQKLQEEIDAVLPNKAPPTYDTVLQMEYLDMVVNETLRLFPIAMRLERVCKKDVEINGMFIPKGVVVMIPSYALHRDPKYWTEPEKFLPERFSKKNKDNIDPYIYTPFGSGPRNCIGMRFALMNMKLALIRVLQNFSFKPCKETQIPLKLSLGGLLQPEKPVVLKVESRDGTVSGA
Method in brief: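 Signal was normalized against complete inhibition by 57 uM ketoconazole. The reaction used 20nM CYP3A4 with 25uM Luciferin-PPXE, 10-min compound preincubation and a 60-min NADPH-supported step at RT.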

[10] = target: Cytochrome P450 2C9 (Homo sapiens) (UniProt P11712); experiment: qHTS Assay for Inhibitors and Substrates of Cytochrome P450 2C9 (AID 883; active = well fitted curve in the direction sought with a large enough effect; an effect the other way counts as inactive or inconclusive; note: nearly all actives have a fitted effect of over 60% in size; note: potency is the fitted concentration of half-maximal effect); settings: recombinant CYP2C9, luciferin-H luminescence, 60 min; series mostly up to 11.4 µM
Chain of Cytochrome P450 2C9 (Homo sapiens) (P11712 whole entry, looked up): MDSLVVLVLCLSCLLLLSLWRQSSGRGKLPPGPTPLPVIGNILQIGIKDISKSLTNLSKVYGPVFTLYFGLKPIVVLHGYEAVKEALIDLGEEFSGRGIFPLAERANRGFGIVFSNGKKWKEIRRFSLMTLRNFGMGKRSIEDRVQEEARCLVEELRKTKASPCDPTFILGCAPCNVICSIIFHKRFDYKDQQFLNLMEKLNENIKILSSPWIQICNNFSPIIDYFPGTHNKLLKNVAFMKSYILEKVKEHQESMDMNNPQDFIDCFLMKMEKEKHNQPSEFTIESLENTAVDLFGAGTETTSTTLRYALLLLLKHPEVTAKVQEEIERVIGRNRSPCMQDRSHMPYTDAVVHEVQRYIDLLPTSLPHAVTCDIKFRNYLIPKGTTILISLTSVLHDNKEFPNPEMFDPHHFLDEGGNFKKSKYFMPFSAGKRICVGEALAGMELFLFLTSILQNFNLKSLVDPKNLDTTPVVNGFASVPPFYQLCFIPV
Method in brief: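 Signal: luciferase luminescence reporting luciferin produced by CYP2C9. Conditions: 10nM enzyme, Luciferin-H 100uM at KM, 25mM KPO4, 37C, 60 min NADPH-driven reaction. Reference: 57uM sulphaphenazole as 100% inhibition.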

[11] = target: Cytochrome P450 3A4 (Homo sapiens) (UniProt P08684); experiment: qHTS Assay for Inhibitors and Substrates of Cytochrome P450 3A4 (AID 884; active = well fitted curve in the direction sought with a large enough effect; an effect the other way counts as inactive or inconclusive; note: nearly all actives have a fitted effect of over 50% in size; note: potency is the fitted concentration of half-maximal effect); settings: recombinant CYP3A4, Luciferin-PPXE luminescence; series mostly up to 57.1 µM
Method in brief: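 20 nM human CYP3A4 with 25 uM Luciferin-PPXE (at KM) in 200 mM KPO4, preincubated 10 min with compound; NADPH regeneration started a 60 min RT reaction. Luciferin detected by luminescence, normalized to 57 uM ketoconazole as full inhibition.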

[12] = target: Cytochrome P450 2C19 (Homo sapiens) (UniProt P33261); experiment: qHTS Assay for Inhibitors and Substrates of Cytochrome P450 2C19 (AID 899; active = well fitted curve in the direction sought with a large enough effect; an effect the other way counts as inactive or inconclusive; note: nearly all actives have a fitted effect of over 60% in size; note: potency is the fitted concentration of half-maximal effect); settings: recombinant CYP2C19, luciferin-H EGE luminescence; series mostly up to 11.4 µM
Chain of Cytochrome P450 2C19 (Homo sapiens) (P33261 whole entry, looked up): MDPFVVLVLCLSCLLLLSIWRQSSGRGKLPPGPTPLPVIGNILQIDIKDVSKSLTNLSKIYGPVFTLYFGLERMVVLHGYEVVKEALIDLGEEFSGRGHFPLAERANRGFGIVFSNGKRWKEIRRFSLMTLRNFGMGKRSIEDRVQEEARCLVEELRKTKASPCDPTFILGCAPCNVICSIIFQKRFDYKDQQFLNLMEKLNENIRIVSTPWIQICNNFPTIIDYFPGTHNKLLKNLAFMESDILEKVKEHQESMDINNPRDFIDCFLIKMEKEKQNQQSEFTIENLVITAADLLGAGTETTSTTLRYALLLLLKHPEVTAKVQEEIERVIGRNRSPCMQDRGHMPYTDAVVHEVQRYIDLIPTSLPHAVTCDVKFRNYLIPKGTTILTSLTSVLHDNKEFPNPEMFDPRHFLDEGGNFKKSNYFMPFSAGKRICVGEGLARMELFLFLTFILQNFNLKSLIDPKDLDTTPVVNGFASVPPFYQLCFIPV
Method in brief: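 Signal comes from luciferase acting on luciferin released by CYP2C19-mediated hydroxylation of Luciferin-H EGE, 10uM (KM). Assay mix: 5nM enzyme, 50mM KPO4; 60 min at 37C with NADPH regeneration. Data normalized against 57uM ketoconazole.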

[13] = target: Cytochrome P450 2D6 (Homo sapiens) (UniProt P10635); experiment: qHTS Assay for Inhibitors and Substrates of Cytochrome P450 2D6 (AID 891; active = well fitted curve in the direction sought with a large enough effect; an effect the other way counts as inactive or inconclusive; note: nearly all actives have a fitted effect of over 60% in size; note: potency is the fitted concentration of half-maximal effect); settings: recombinant CYP2D6, luciferin-ME EGE luminescence; series mostly up to 11.4 µM
Chain of Cytochrome P450 2D6 (Homo sapiens) (P10635 whole entry, looked up): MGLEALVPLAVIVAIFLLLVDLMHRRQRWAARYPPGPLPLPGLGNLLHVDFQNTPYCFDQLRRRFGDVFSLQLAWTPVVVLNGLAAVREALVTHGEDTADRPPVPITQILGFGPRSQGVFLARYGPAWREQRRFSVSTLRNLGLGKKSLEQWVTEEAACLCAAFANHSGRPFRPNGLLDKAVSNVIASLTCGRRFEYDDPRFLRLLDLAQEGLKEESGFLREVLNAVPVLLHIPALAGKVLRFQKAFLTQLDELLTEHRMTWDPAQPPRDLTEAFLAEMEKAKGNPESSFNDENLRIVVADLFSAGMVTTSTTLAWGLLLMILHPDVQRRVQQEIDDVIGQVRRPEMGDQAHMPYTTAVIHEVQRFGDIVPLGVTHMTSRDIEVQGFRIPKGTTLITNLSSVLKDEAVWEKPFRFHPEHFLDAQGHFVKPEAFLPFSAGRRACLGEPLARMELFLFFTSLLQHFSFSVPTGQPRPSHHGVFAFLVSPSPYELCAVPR
Method in brief: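 Human CYP2D6 (5 nM) with 30 uM Luciferin-ME EGE (at Km) in 100 mM KPO4, compound preincubated 10 min, then NADPH regeneration system for 60 min at room temperature. Luciferin read by luminescence; normalized to 1.43 uM quinidine.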

[14] = qHTS Assay for Identification of Small Molecule Agonists for Hypoxia Response Element Signaling Pathway (AID 914; active = well fitted activation curve with a large enough effect in the signal ratio, with a control signal flat, not every such curve was filed as active; the % refers to the signal ratio; note: % of control where 0% means no effect); settings: ME-180 (cervical carcinoma) HRE-bla reporter, beta-lactamase ratio, CoCl2, 17 h; activation: stronger effect = higher value
Method in brief: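 HRE-bla ME-180 assay for agonist-like enhancement of an EC50 CoCl2 stimulus: 17 h at 37 degrees Celsius, CCF4 for 2.5 h, ratiometric 460/530 nm signal converted to %Activity and fitted to AC50.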

SMILES	Potency [1]	activity change, negative = inhibition [2] [%]	activity change, negative = inhibition [3]	activity, negative = inhibition [4] [%]	Potency [5] [µM]	Potency [6] [µM]	Potency [7]	Potency [8]	Potency [9]	Potency [10]	Potency [11]	Potency [12]	activity change, negative = inhibition [11]	Potency [13]	activation [14] [%]
C[C@H](Br)C(=O)Nc1ccc(C(=O)O)c(O)c1	> 11.4 µM	1.78	-22.6%	-4.23	> 46	> 9.22	inactive	inactive	–	–	–	–	–	–	–
CC(C)C1=C[C@@]23CC[C@@H]4[C@](C)(CCC[C@@]4(C)C(=O)O)[C@@H]2C[C@@H]1[C@@H](C(=O)O)[C@@H]3C(=O)O	> 11.4 µM	1.99	4.67%	5.23	> 46	> 9.22	inactive	inactive	–	–	–	–	–	–	–
O=C(O)c1ccccc1-c1ccccc1C(=O)Nc1ccc2c(c1)[nH]c(=O)c1ccccc12	> 11.4 µM	-4.06	1.08%	-25.4	> 46	> 9.22	inactive	inactive	inactive	–	–	–	–	–	–
Fc1cccc(CSc2ncnc3c2ncn3[C@H]2CCCS2)c1	> 11.4 µM	-5.08	-2.58%	3.04	> 46	> 9.22	inactive	inactive	–	–	–	–	–	–	–
Cc1cc(N2CCOCC2)nc2ccc(Cc3ccc4nc(N5CCOCC5)cc(C)c4c3)cc12	6.83 µM (active)	-21.7	-6.47%	-14.5	> 46	> 9.22	inactive	inactive	3.16 µM (active)	3.98 µM (active)	–	–	–	–	–
CN1CCC(n2[nH]c(-c3ccccc3)c(Cc3ccccc3)c2=O)CC1	> 11.4 µM	-1.32	-82.4% (active)	11.1	> 46	> 9.22	inactive	inactive	inactive	–	3.98 µM (active)	–	–	–	–
CO[C@@H]1/C=C\O[C@]2(C)Oc3c(C)c(O)c4c(O)c(c(CN5CCN(C)CC5)c(O)c4c3C2=O)NC(=O)/C(C)=C\C=C[C@@H](C)[C@@H](O)[C@H](C)[C@@H](O)[C@H](C)[C@H](OC(C)=O)[C@@H]1C	> 11.4 µM	-8.05	7.34%	-6.61	> 46	> 9.22	inactive	inactive	–	–	–	–	–	–	–
CN(C)CN1CSC(=S)N(CN(C)C)C1	> 11.4 µM	-2.13	1.69%	0.0184	> 46	> 9.22	inactive	inactive	–	3.16 µM (active)	–	3.16 µM (active)	–	–	–
O=C(O)CSc1n[nH]c(=O)[nH]c1=O	> 11.4 µM	0.951	5.38%	13.4	> 46	> 9.22	inactive	inactive	–	inactive	–	inactive	-64.1% [at 11.4 µM]	inactive	–
CC1(C)CC(Nc2ccc(Nc3ccccc3)cc2)CC(C)(C)N1	> 11.4 µM	-24.4	6.65%	-6.18	> 46	> 9.22	inactive	inactive	–	–	–	–	–	–	–
Cc1cccc(CNc2ncnc3[nH]ncc23)c1	> 11.4 µM	-1.11	-3.71%	-8.78	> 46	> 9.22	inactive	inactive	–	–	–	–	–	–	–
NC1(C(=O)NC2(C(=O)O)CCCC2)CCCC1 (HELM PEPTIDE1{[NC1(C(=O)[*:2])CCCC1].[O=C(O)C1(N[*:1])CCCC1]}$$$$V2.0)	> 11.4 µM	2.4	-2.57%	8.97	> 46	> 9.22	inactive	inactive	–	–	–	–	–	–	–
O=C(O)Cc1cccc2c(=O)cc(-c3ccccc3)oc12	> 11.4 µM	-1.49	-5.58%	-3.42	> 46	> 9.22	inactive	inactive	–	–	–	–	–	–	–
N#C/C(=C\Nc1ccccn1)C(=O)c1ccco1	> 11.4 µM	2.96	2.59%	3.37	> 46	> 9.22	inactive	inactive	–	3.16 µM (active)	–	–	–	–	-12.2
O=C1c2ccccc2C(=O)c2c1ccc(N1C(=O)c3ccccc3C1=O)c2-c1c(N2C(=O)c3ccccc3C2=O)ccc2c1C(=O)c1ccccc1C2=O	> 11.4 µM	-8.78	-22.9%	12	> 46	> 9.22	inactive	inactive	–	inactive	–	inactive	–	inactive	–
CC(=O)/C(=C\c1ccccc1F)C(=O)c1ccccc1	> 11.4 µM	-4.86	2.06%	-1.38	> 46	> 9.22	inactive	inactive	inactive	–	–	2 µM (active)	–	–	–
CN(Cc1cc(Br)cc(Br)c1O)Cc1c(O)ccc2ccccc12	> 11.4 µM	3.01	-25.5%	-8.41	> 46	> 9.22	inactive	inactive	inactive	–	–	0.501 µM (active)	–	1.58 µM (active)	–
N#C/C(=C(\O)C(=O)O)c1ccc(-c2cccc3ccccc23)cc1	> 11.4 µM	-3.67	4.07%	3.75	> 46	> 9.22	inactive	inactive	–	–	–	inactive	–	–	–
CC1(C)N=C(N)N=C(N)N1c1cccc(OCc2cccc(N)c2)c1	> 11.4 µM	11.8	-27.5%	-3.01	> 46	> 9.22	inactive	inactive	–	–	–	–	–	2.51 µM (active)	–
Cc1[nH]c(N)nc(=S)c1CCCNc1ccccc1	> 11.4 µM	-2.18	3.26%	3.47	> 46	> 9.22	inactive	inactive	inactive	–	–	2 µM (active)	–	–	–
Clc1ccccc1/C=C\c1ccnc2ccccc12	> 11.4 µM	-23.6	2.98%	1.25	> 46	> 9.22	inactive	inactive	–	–	–	–	–	–	-24.5
c1ccc2sc(SCN(C3CCCCC3)C3CCCCC3)nc2c1	> 11.4 µM	4.99	-7.96%	-3.43	> 46	> 9.22	inactive	inactive	–	–	–	–	–	1.58 µM (active)	–
CC(C)[C@](N)(C(=O)O)c1ccccc1	> 11.4 µM	-9.87	5.98%	29.8	> 46	> 9.22	inactive	inactive	–	–	–	–	–	inactive	–
NS(=O)(=O)c1nc(S(=O)(=O)O)c2[nH]cnc2n1	> 11.4 µM	7.59	2.24%	2.49	> 46	> 9.22	inactive	inactive	–	–	–	inactive	–	–	–
Nc1nc(Cl)cc(NCCO)n1	> 11.4 µM	-4.13	10.4%	4.67	> 46	> 9.22	inactive	inactive	–	–	–	inactive	–	inactive	–
CN(C)c1ccc(C(=C2C=CC(=[N+](C)C)C=C2)c2c(O)c(S(=O)(=O)O)cc3cc(S(=O)(=O)O)ccc23)cc1	> 11.4 µM	3.1	-12.3%	4.39	> 46	> 9.22	inactive	inactive	–	–	–	inactive	–	–	–
S[C@@H]1CCCN(Cc2ccccc2)C1	> 11.4 µM	1.2	-16.1%	2.98	> 46	> 9.22	inactive	inactive	inactive	–	–	3.16 µM (active)	–	0.794 µM (active)	–
CC(=O)OC(C)(C)N=Nc1ccc(Br)cc1	> 11.4 µM	-5.95	14.8%	2.84	> 46	> 9.22	inactive	inactive	–	–	–	1.26 µM (active)	–	–	–
CN(C)Cc1c[nH]c2nc[nH]c(=O)c12	> 11.4 µM	1.16	-5.56%	1.72	> 46	> 9.22	inactive	inactive	–	–	–	–	–	inactive	–
O=C(O)c1ccc(S(=O)(=O)N=Nc2c(O)[nH]c3ccccc23)cc1	> 11.4 µM	-0.32	4.27%	21.1	> 46	> 9.22	inactive	inactive	–	–	–	inactive	–	–	–
